Measured values taken from PubChem BioAssay (NCI).
About 83,000 compounds went through this panel and 20% of them were active in at least one assay; those are over-represented in the sample as a whole.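 Testing used 96-well plates and a 48-hour single-concentration exposure. Example: -40 means 40% of the starting cells died.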 Calls of active or inactive are those of the source. Rule for the calls: active = growth percent below 10; inactive = the rest.

Columns and labels:
Test in all cases: NCI-60 one-dose screen, 48 h (100 = growth as untreated, 0 = no growth, -100 = all killed)
Conditions in all cases: 10 µM unless noted
HCT-15 colon = system: HCT-15 colon
HT29 colon = system: HT29 colon
SNB-75 CNS = system: SNB-75 CNS
SNB-19 CNS = system: SNB-19 CNS
U251 CNS = system: U251 CNS
PC-3 prostate = system: PC-3 prostate
SK-MEL-5 melanoma = system: SK-MEL-5 melanoma
UACC-62 melanoma = system: UACC-62 melanoma
LOX IMVI melanoma = system: LOX IMVI melanoma
SK-MEL-28 melanoma = system: SK-MEL-28 melanoma

Measured: growth

O=[N+]([O-])c1cccc(-c2nnc3c(/C=C/c4ccc(F)cc4)nc4ccccc4n23)c1
inactive: HCT-15 colon 85.8% | HT29 colon 98.5% | SNB-75 CNS 54.1% | SNB-19 CNS 92.5% | U251 CNS 95.9% | PC-3 prostate 103% | SK-MEL-5 melanoma 90.9% | UACC-62 melanoma 85.1% | LOX IMVI melanoma 98.5% | SK-MEL-28 melanoma 107%

COc1ccc(-c2cc(-c3cc(C(C)C)c(O)cc3C)nn2-c2ccc(S(N)(=O)=O)cc2)cc1
active: HCT-15 colon 3.06% | SNB-75 CNS -0.16%
inactive: HT29 colon 88.4% | SNB-19 CNS 30% | U251 CNS 14.4% | PC-3 prostate 49.3% | SK-MEL-5 melanoma 48.6% | UACC-62 melanoma 21.5% | LOX IMVI melanoma 22.6% | SK-MEL-28 melanoma 58.8%

CCCCCCCCc1ccc(C(=O)Nc2ccc(C)cc2C(=O)O)cc1
inactive: HCT-15 colon 53.2% | HT29 colon 109% | SNB-75 CNS 106% | SNB-19 CNS 67.5% | U251 CNS 75.4% | PC-3 prostate 66.6% | SK-MEL-5 melanoma 87.1% | UACC-62 melanoma 87.8% | LOX IMVI melanoma 89.9% | SK-MEL-28 melanoma 108%

COc1ccc2ccccc2c1/C=C1\SC(=Nc2ccc(O)cc2)NC1=O
inactive: SNB-75 CNS 77.7% | SNB-19 CNS 24.5% | PC-3 prostate 21.5% | UACC-62 melanoma 16.4% | SK-MEL-28 melanoma 52.7%
active: HCT-15 colon 4.61% | HT29 colon 0.351% | U251 CNS 5.13% | SK-MEL-5 melanoma -53.6% | LOX IMVI melanoma -3.89%

CC1=C(C)C(=O)C(NCCN2CCOCC2)=C(Br)C1=O
active: LOX IMVI melanoma -28.5%
inactive: HCT-15 colon 90.7% | HT29 colon 93.7% | SNB-75 CNS 106% | SNB-19 CNS 91.3% | U251 CNS 44.8% | PC-3 prostate 61.8% | SK-MEL-5 melanoma 62.1% | UACC-62 melanoma 39.4% | SK-MEL-28 melanoma 75.4%

O=C1NC(=S)/C(=C/c2cn(-c3ccccc3)nc2-c2ccccc2)S1
active: SK-MEL-5 melanoma -42.3% | UACC-62 melanoma 6.83%
inactive: HCT-15 colon 20% | HT29 colon 22.9% | SNB-75 CNS 80.7% | SNB-19 CNS 14.3% | U251 CNS 14.6% | PC-3 prostate 34.9% | LOX IMVI melanoma 28.9% | SK-MEL-28 melanoma 20.5%

CN1CCN(c2ccc3c4c(cccc24)C(=O)N(c2cccc(-c4nn(-c5ccccc5)cc4-c4nc5ccccc5s4)c2)C3=O)CC1
inactive: HCT-15 colon 10.2% | HT29 colon 45.6% | SNB-75 CNS 81.9% | SNB-19 CNS 82.9% | U251 CNS 67.9% | PC-3 prostate 90.6% | SK-MEL-5 melanoma 90.3% | UACC-62 melanoma 119% | LOX IMVI melanoma 96.6% | SK-MEL-28 melanoma 51.6%

Cc1ccc2nc(SCc3ccccc3F)n(-c3ccccc3)c(=O)c2c1
inactive: HCT-15 colon 83.3% | HT29 colon 78.7% | SNB-75 CNS 156% | SNB-19 CNS 96.8% | U251 CNS 99.4% | PC-3 prostate 77.9% | SK-MEL-5 melanoma 93.9% | UACC-62 melanoma 74.3% | LOX IMVI melanoma 84.9% | SK-MEL-28 melanoma 100%

Cc1cc(C(NC(=O)CCCCCNc2cccc3c2C(=O)N(C2CCC(=O)CC2=O)C3=O)c2cccc(N(C)C)c2)c(O)c2ncccc12 (stereo not given)
active: HCT-15 colon 8.01% | PC-3 prostate 7.35% | SK-MEL-5 melanoma -70.1% | UACC-62 melanoma -6.03% | LOX IMVI melanoma 0.535%
inactive: HT29 colon 28.6% | SNB-75 CNS 32.9% | SNB-19 CNS 10.1% | U251 CNS 17.6% | SK-MEL-28 melanoma 10.7%

O=C1c2cccc3c(N4CCN(c5ccccc5)CC4)ccc(c23)C(=O)N1c1cccc(-c2nn(-c3ccccc3)cc2-c2nc3ccccc3s2)c1
inactive: HCT-15 colon 112% | HT29 colon 116% | SNB-75 CNS 98.1% | SNB-19 CNS 100% | U251 CNS 100% | PC-3 prostate 85.9% | SK-MEL-5 melanoma 99% | UACC-62 melanoma 91.4% | LOX IMVI melanoma 94.5% | SK-MEL-28 melanoma 104%

Cc1ccc(C(=O)Nc2cc(-n3ccnc3)cc(C(F)(F)F)c2)cc1-n1cc(-c2cnc3cccnn23)nn1
inactive: HCT-15 colon 97.4% | HT29 colon 39.2% | SNB-75 CNS 132% | SNB-19 CNS 118% | U251 CNS 112% | PC-3 prostate 123% | SK-MEL-5 melanoma 73% | UACC-62 melanoma 19.5% | LOX IMVI melanoma 39.4% | SK-MEL-28 melanoma 34.6%

CC[C@]12C=CCN3CC[C@@]4(c5ccc(OC)cc5N(C)[C@H]4[C@@](O)(C(=O)OC)[C@@H]1OC(=O)CCC[P+](c1ccc(OC)cc1)(c1ccc(OC)cc1)c1ccc(OC)cc1)[C@@H]32
active: HCT-15 colon -86.3% | HT29 colon -84.3% | SNB-75 CNS -34% | SNB-19 CNS -96.7% | U251 CNS -93.7% | PC-3 prostate -78.8% | SK-MEL-5 melanoma -99.6% | UACC-62 melanoma -97.1% | LOX IMVI melanoma -96.4% | SK-MEL-28 melanoma -96.3%

COc1cc(C2CC(c3ccc(S(=O)(=O)NCCNc4nc(N(C)C)nc(N5CCOCC5)n4)cc3)=Nc3c(N)nc(N)nc3N2)cc(OC)c1OC (stereo not given)
inactive: HCT-15 colon 93.8% | HT29 colon 99.8% | SNB-75 CNS 102% | SNB-19 CNS 96.2% | U251 CNS 97.5% | PC-3 prostate 96.3% | SK-MEL-5 melanoma 91.4% | UACC-62 melanoma 93.7% | LOX IMVI melanoma 94.3% | SK-MEL-28 melanoma 100%

Cc1nn(-c2ccccc2)c2nc(C)n(C(=O)N/N=C/c3cccc([N+](=O)[O-])c3)c(=O)c12
inactive: HCT-15 colon 63.5% | HT29 colon 88.6% | SNB-75 CNS 75.4% | SNB-19 CNS 94.1% | U251 CNS 93.1% | PC-3 prostate 92.9% | SK-MEL-5 melanoma 90.7% | UACC-62 melanoma 73.5% | LOX IMVI melanoma 82.7% | SK-MEL-28 melanoma 97.8%

COc1cc(/C=C/C(=O)c2cnn(-c3cc(=O)[nH]c4ccccc34)c2C)cc(OC)c1OC
inactive: HCT-15 colon 12.2% | SNB-75 CNS 71.9% | SNB-19 CNS 26.6% | PC-3 prostate 43.3% | UACC-62 melanoma 29.9% | LOX IMVI melanoma 13.5% | SK-MEL-28 melanoma 36.5%
active: HT29 colon 9.84% | U251 CNS 9.13% | SK-MEL-5 melanoma -24.9%

O=C(N/N=C/c1ccc(Cl)o1)c1[nH]c2ccc(Br)cc2c1-c1ccccc1
active: HCT-15 colon -33.9% | HT29 colon -34.6% | SNB-75 CNS -32.9% | SNB-19 CNS 9.24% | U251 CNS -89.9% | SK-MEL-5 melanoma -74.7% | UACC-62 melanoma 3.42% | LOX IMVI melanoma -58.2% | SK-MEL-28 melanoma 2.44%
inactive: PC-3 prostate 15.7%

COc1cccc(NC(=O)c2ccc(NC(=O)CCl)s2)c1
inactive: SNB-75 CNS 74.6% | SNB-19 CNS 73.8% | SK-MEL-5 melanoma 32.1% | SK-MEL-28 melanoma 51%
active: HCT-15 colon -29.7% | HT29 colon -7.55% | U251 CNS -39.9% | PC-3 prostate -12.4% | UACC-62 melanoma -19.4% | LOX IMVI melanoma -94.9%

Cn1cc(Nc2ncnc(-c3ccc(N4CCCC4)c(C#N)c3)n2)cn1
inactive: HCT-15 colon 40.8% | HT29 colon 74.6% | SNB-75 CNS 30.8% | SNB-19 CNS 92.4% | U251 CNS 94.3% | PC-3 prostate 78.8% | SK-MEL-5 melanoma 49% | UACC-62 melanoma 59.4% | LOX IMVI melanoma 48.9% | SK-MEL-28 melanoma 88.3%

COc1cc(/C=C/C(=O)c2ccc(S(=O)(=O)NCCNc3nc(N(C)C)nc(N4CCOCC4)n3)cc2)cc(OC)c1OC
inactive: SNB-75 CNS 20% | SNB-19 CNS 29.1% | SK-MEL-5 melanoma 18.8%
active: HCT-15 colon -100% | HT29 colon -100% | U251 CNS -100% | PC-3 prostate -76.5% | UACC-62 melanoma -21.7% | LOX IMVI melanoma -100% | SK-MEL-28 melanoma -100%

Cc1oc(-c2ccccc2)nc1CN[C@@H]1C[C@@H]2C[C@H]([C@H]1C)C2(C)C
active: HT29 colon 7.34% | SK-MEL-5 melanoma -94.1% | UACC-62 melanoma -32.6% | LOX IMVI melanoma -95.5% | SK-MEL-28 melanoma 2.07%
inactive: HCT-15 colon 18.8% | SNB-75 CNS 79.2% | SNB-19 CNS 37.6% | U251 CNS 41.2% | PC-3 prostate 30.8%

COc1ccc(-c2nc3ccc(-c4nnc(SCc5ccccc5)o4)cc3[nH]2)cc1
inactive: PC-3 prostate 20.1%
active: HCT-15 colon -17.4% | HT29 colon 9.58% | SNB-75 CNS -82.8% | SNB-19 CNS 2.92% | U251 CNS -77.1% | SK-MEL-5 melanoma -21.7% | UACC-62 melanoma -72.3% | LOX IMVI melanoma -96.6% | SK-MEL-28 melanoma -36.3%

C/C(=N\Nc1ccc(C(=O)O)cc1)c1cnn(-c2cc(=O)[nH]c3ccc(C)cc23)c1C
inactive: HCT-15 colon 97.4% | HT29 colon 100% | SNB-75 CNS 91.9% | SNB-19 CNS 97.5% | U251 CNS 102% | PC-3 prostate 88.8% | SK-MEL-5 melanoma 97.9% | UACC-62 melanoma 91.5% | LOX IMVI melanoma 94.9% | SK-MEL-28 melanoma 107%

CN1CCN(C(=O)Oc2cc3c(c4ccccc24)[C@H](CCl)CN3C(=O)c2cc3cc(OCCCN4CCC4)ccc3[nH]2)[C@H]2CSSC[C@H]21
active: HCT-15 colon -1.96% | HT29 colon -1.25% | SNB-75 CNS -77.2% | SNB-19 CNS -15% | U251 CNS 6.86% | PC-3 prostate -8.67% | SK-MEL-5 melanoma -21.2% | UACC-62 melanoma -81.9% | LOX IMVI melanoma -23.9% | SK-MEL-28 melanoma -51.1%

Oc1ccc(F)c(Nc2nc(SCCN3CCOCC3)nc3c2cnn3CC(Cl)c2ccc(Br)cc2)c1 (stereo not given)
inactive: SNB-75 CNS 15.2% | SNB-19 CNS 46.1% | U251 CNS 21.9% | SK-MEL-5 melanoma 18.1% | UACC-62 melanoma 20.8% | SK-MEL-28 melanoma 21%
active: HCT-15 colon 1.07% | HT29 colon 8.07% | PC-3 prostate 7.79% | LOX IMVI melanoma -17.8%

CC(=O)c1c2c(c3ccc4c5ccccc5ccc4n13)C(=O)c1ccccc1C2=O
inactive: HCT-15 colon 81.6% | HT29 colon 107% | SNB-75 CNS 93.8% | SNB-19 CNS 65.4% | U251 CNS 82.9% | PC-3 prostate 77.5% | SK-MEL-5 melanoma 63.7% | UACC-62 melanoma 87% | LOX IMVI melanoma 64.5% | SK-MEL-28 melanoma 101%

Cc1ccc(C(=O)Nc2cc(-n3ccnc3C)cc(C(F)(F)F)c2)cc1C#Cc1cnc2cccnn12
inactive: SNB-19 CNS 30.3% | U251 CNS 22.1%
active: HCT-15 colon 5.01% | HT29 colon -16.8% | SNB-75 CNS -28.1% | PC-3 prostate 8.32% | SK-MEL-5 melanoma -67.6% | UACC-62 melanoma -40% | LOX IMVI melanoma -80.2% | SK-MEL-28 melanoma -32.4%
